{
  "source": "PubChem BioAssay (NCATS)",
  "note": "Inconclusive results are not listed. Entries that show only a call come without a potency. Calls of active or inactive are those of the source. Calls follow the shape of the dose curve; as a rule, active = well fitted cell-killing curve with a large enough effect; inconclusive = small, poorly fitted or top-dose-only effect; inactive = no such curve, though single readings can be large or run the other way.",
  "data": [
    {"test": "qHTS of pediatric cancer cell lines to identify multiple opportunities for drug repurposing: Primary screen for NB1643 cells (AID 1347099); also: nearly all actives have a fitted effect of over 50% in size", "conditions": "NB1643 neuroblastoma viability, CellTiter-Glo luminescence, 48 h; series mostly up to 46 µM", "source_text": "Drug repurposing or repositioning has been offered as a strategy for drug development in oncology programs. This approach has special potential for childhood cancers and other rare or orphan diseases, where the expected return on new drug development has been a disincentive to pharmaceuticals. […] In this project we exploit the poly-pharmacology of drugs to discover new indications via phenotypic screening of a panel of 19 well-characterized cell lines derived from solid tumors seen in children and adolescents. The goal is to identify approved drugs with previously unrecognized anticancer properties that has the potential to reveal new mechanisms and biological processes involved in carcinogenesis or drug resistance. We employed a titration-based paradigm (quantitative high-throughput screening or qHTS), where all compounds were tested at multiple concentrations for their effect on cell viability. Concentration-response curves (CRCs) were derived directly from the primary screen, and both potency and efficacy values were used to identify compounds with robust bioactivity profiles. We screened the NIH Chemical Genomics Center (NCGC) Pharmaceutical Collection (NPC) and Mechanism Interrogation Plate (MIPE) small molecule collections of approved and investigational compounds against these cell lines; and measured metabolically active cells after 48 hours of compound treatment as a proxy for cell viability. […] Assay Submitter: Nathalia J. Martinez, National Center for Advancing Translational Sciences, National Institutes of Health, Rockville, MD, USA; email: natalia.martinez@nih.gov Shen, M et al. Quantitative high-throughput phenotypic screening of pediatric cancer cell lines identifies multiple opportunities for drug repurposing. Oncotarget 2017 Dec 19;9(4):4758-4772. PMID 29435139.\nThe cells were obtained from University of North Carolina (UNC), Pediatric Preclinical Testing Program (PPT), and Coriell Institute (CI). qHTS cell viability assay: Cells were assayed in growth media at a density of 500-1,000 cells/well. Five microliters of cells were dispensed into 1,536-well, white, solid-bottom, TC-treated plates (Greiner Bio One) using a multidrop dispenser and incubated at 37 degrees C, 5% CO2, under a humidified atmosphere for 5 hours. Twenty-three nanoliters of compounds and controls (neutral control DMSO or positive control bortezomib at final concentration of 2.3 µM) were subsequently transferred by Kalypsys pintool. For primary screens, the MIPE collection was tested at 11-point dilutions (final concentrations range from 0.78 nM to 46 µM) and the NPC collection at 8-point dilutions (final concentrations range from 0.59 nM to 46 µM). Compounds tested in follow-up screens were assayed at 11-point dilutions. Cells were incubated for 48 hours, followed by addition of 3 µL of CellTiter-Glo (Promega). After a 15 min incubation at room temperature, samples were analyzed for luminescence intensity using a ViewLux High-throughput CCD imager equipped with clear filters.", "values": [
      {"smiles": "CCCCCCCCCCC(CO)CCCCCCCC", "note": "(stereo not given)", "Potency": "inactive"},
      {"smiles": "O=C(O)Cn1c(C(=O)Nc2nc(-c3ccccc3Cl)cs2)cc2ccccc21", "Potency": "inactive"},
      {"smiles": "Cc1c(N(C)C)c(=O)n(-c2ccccc2)n1C", "Potency": "inactive"},
      {"smiles": "O=C(Cn1ccnc1[N+](=O)[O-])NCCO", "Potency": "inactive"},
      {"smiles": "CCCOC(=O)c1ccc(N)cc1", "Potency": "inactive"},
      {"smiles": "O=C(OOC(=O)c1ccccc1)c1ccccc1", "Potency": "inactive"},
      {"smiles": "CC(=O)Nc1ccc(OCCOCCOc2ccc(NC(C)=O)cc2)cc1", "Potency": "inactive"},
      {"smiles": "C1CCN2C[C@@H]3C[C@@H](CN4CCCC[C@@H]34)[C@H]2C1", "Potency": "inactive"},
      {"smiles": "O=C(NCCCN1CCOCC1)c1ccc(Cl)cc1", "Potency": "inactive"},
      {"smiles": "CCc1cccc(CC)c1NC(=O)CN(CC(=O)O)CC(=O)O", "Potency": "inactive"},
      {"smiles": "CC1CCN(CCCC(=O)c2ccc(F)cc2)CC1", "Potency": "inactive"},
      {"smiles": "C/C(=C(\\CCO)SS/C(CCO)=C(\\C)N(C=O)Cc1cnc(C)nc1N)N(C=O)Cc1cnc(C)nc1N", "Potency": "inactive"},
      {"smiles": "Cc1ccsc1C(=CCCN1CCC[C@@H](C(=O)O)C1)c1sccc1C", "Potency": "inactive"},
      {"smiles": "CCCCCC(N)=O", "Potency": "inactive"},
      {"smiles": "CCCCCCCC(=O)OCC(O)CO", "note": "(stereo not given)", "Potency": "inactive"},
      {"smiles": "CC(N)CCCC(C)(C)O", "note": "(stereo not given)", "Potency": "inactive"},
      {"smiles": "Cc1onc(-c2ccccc2)c1-c1ccc(S(N)(=O)=O)cc1", "Potency": "inactive"},
      {"smiles": "CC(=O)N(CC(O)CN(C(C)=O)c1c(I)c(C(=O)NCC(O)CO)c(I)c(C(=O)NCC(O)CO)c1I)c1c(I)c(C(=O)NCC(O)CO)c(I)c(C(=O)NCC(O)CO)c1I", "note": "(stereo not given)", "Potency": "inactive"},
      {"smiles": "CCCC(O)C(CC)CO", "note": "(stereo not given)", "Potency": "inactive"},
      {"smiles": "CC[C@]12CCCN3CCc4c(n(c5ccccc45)[C@@](O)(C(=O)OC)C1)[C@@H]32", "Potency": "inactive"},
      {"smiles": "CC(=O)OCC(=O)[C@@]1(O)CC[C@H]2[C@@H]3CCC4=CC(=O)C=C[C@]4(C)[C@@]3(F)[C@@H](O)C[C@@]21C", "Potency": "inactive"},
      {"smiles": "CC1(C)S[C@@H]2[C@H](N=CN3CCCCCC3)C(=O)N2[C@H]1C(=O)O", "Potency": "inactive"},
      {"smiles": "NC(=O)CC[C@@H](N)C(=O)O", "Potency": "inactive"},
      {"smiles": "COc1nccnc1NS(=O)(=O)c1ccc(N)cc1", "Potency": "inactive"},
      {"smiles": "CC[N+](C)(CC)CCOC(=O)C1c2ccccc2Oc2ccccc21", "Potency": "inactive"},
      {"smiles": "CC(O)CCCCn1c(=O)c2c(ncn2C)n(C)c1=O", "note": "(stereo not given)", "Potency": "inactive"},
      {"smiles": "Cc1c(C)c2c(c(C)c1OC(=O)c1cccnc1)CC[C@@](C)(CCC[C@H](C)CCC[C@H](C)CCCC(C)C)O2", "Potency": "inactive"},
      {"smiles": "OC(CCN1CCCC1)(c1ccccc1)C1CCCCC1", "note": "(stereo not given)", "Potency": "inactive"},
      {"smiles": "O=C1CC[C@@H](C(=O)O)N1", "Potency": "inactive"},
      {"smiles": "CCCCCC(C)N", "note": "(stereo not given)", "Potency": "inactive"},
      {"smiles": "C/C=C1\\[C@H]2C=C(C)C[C@]1(N)c1ccc(=O)[nH]c1C2", "Potency": "inactive"},
      {"smiles": "O=C(O)CCC(=O)O", "Potency": "inactive"},
      {"smiles": "Cc1cccc(C)c1NC(=O)CC12CCCN1CCC2", "Potency": "inactive"},
      {"smiles": "Cc1[nH]c(C)c(Cl)c(=O)c1Cl", "Potency": "inactive"},
      {"smiles": "O=C1c2ccccc2S(=O)(=O)N1CCCCN1CCN(c2ncccn2)CC1", "Potency": "inactive"},
      {"smiles": "CCc1nnc(NS(=O)(=O)c2ccc(N)cc2)s1", "Potency": "inactive"},
      {"smiles": "CN/C(=C\\[N+](=O)[O-])NCCSCc1csc(CN(C)C)n1", "Potency": "inactive"},
      {"smiles": "C[C@]1(Cn2ccnn2)[C@H](C(=O)O)N2C(=O)C[C@H]2S1(=O)=O", "Potency": "inactive"},
      {"smiles": "CN1CCCN=C1COC(=O)C(O)(c1ccccc1)C1CCCCC1", "note": "(stereo not given)", "Potency": "inactive"},
      {"smiles": "FC(F)(F)C(Cl)Br", "note": "(stereo not given)", "Potency": "inactive"}
    ]}
  ]
}
